Reference: PubChem BioAssay (Tox21)
Inconclusive results are not listed. Entries that show only a call come without a potency. Activity calls are given as the source filed them. Unless noted, calls follow the shape of the full dose curve.

What was measured:
[1] = Nuclear factor erythroid 2-related factor 2/antioxidant responsive element (Nrf2/ARE) small molecule agonists: qHTS cell viability counter screen in human keratinocytes (AID 1919968; active = well fitted curve in the direction sought with a large enough effect in the repeat runs; an effect the other way counts as inactive or inconclusive; also: nearly all actives have a fitted effect of over 55% in size; also: potency is read from the fitted curve at half-maximal effect)
Summary of the method: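 Cytotoxicity was multiplexed with the Nrf2/ARE luciferase assay in the same wells. Stably transfected HaCaT keratinocytes were treated with test compounds for 23 h at 37 C. Cell viability was then measured by CellTiter-Fluor fluorescence.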

[2] = molecular target: Gonadotropin-releasing hormone receptor (Homo sapiens) (UniProt P30968); experiment: Human gonadotropin-releasing hormone receptor (GnRHR) small molecule agonists, calcium flux assay in GnRHR-HEK293 cells (AID 1920063); also: nearly all actives have a fitted effect of over 35% in size
Chain of Gonadotropin-releasing hormone receptor (Homo sapiens) (P30968 whole entry, looked up): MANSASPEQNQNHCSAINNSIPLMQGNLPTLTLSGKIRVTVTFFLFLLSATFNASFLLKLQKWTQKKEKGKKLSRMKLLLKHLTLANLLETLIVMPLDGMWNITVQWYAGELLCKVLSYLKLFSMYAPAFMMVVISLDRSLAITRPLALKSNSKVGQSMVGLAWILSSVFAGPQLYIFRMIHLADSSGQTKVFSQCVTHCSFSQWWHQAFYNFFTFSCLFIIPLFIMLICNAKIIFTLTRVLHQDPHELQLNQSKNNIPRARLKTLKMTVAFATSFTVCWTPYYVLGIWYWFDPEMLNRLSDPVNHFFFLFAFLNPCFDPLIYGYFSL
Summary of the method: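 Agonist activity was measured as intracellular calcium flux in HEK293 cells engineered to stably express human GnRHR. After dye loading for 1 hour at 37 C, compounds in DMSO were added and fluorescence was followed for 3 minutes.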

[3] = molecular target: KiSS-1 receptor (Homo sapiens) (UniProt Q969F8); experiment: Human kisspeptin (KISS1R) small molecule agonists, calcium flux assay in KISS1R-HEK293 cells (AID 1920064; active = well fitted curve in the direction sought with a large enough effect in the repeat runs; an effect the other way counts as inactive or inconclusive)
Chain of KiSS-1 receptor (Homo sapiens) (Q969F8 whole entry, looked up): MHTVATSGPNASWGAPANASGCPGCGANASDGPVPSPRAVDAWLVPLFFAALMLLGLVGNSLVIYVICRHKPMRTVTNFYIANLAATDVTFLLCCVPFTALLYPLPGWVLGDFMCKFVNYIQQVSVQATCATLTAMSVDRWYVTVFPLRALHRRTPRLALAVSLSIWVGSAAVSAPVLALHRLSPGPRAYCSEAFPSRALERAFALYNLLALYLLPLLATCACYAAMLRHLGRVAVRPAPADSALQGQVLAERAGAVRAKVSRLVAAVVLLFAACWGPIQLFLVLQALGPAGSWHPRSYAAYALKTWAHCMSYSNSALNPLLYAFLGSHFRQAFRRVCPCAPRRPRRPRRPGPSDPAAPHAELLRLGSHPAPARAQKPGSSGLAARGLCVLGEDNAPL
Summary of the method: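 Agonist activity is monitored as intracellular calcium rise in engineered HEK293 cells carrying human KISS1R. Cells are dye-loaded for 1 h at 37 C before compound addition, and fluorescence is recorded for 3 min.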

[4] = G protein-coupled receptor (GPCR) small molecule agonists, calcium flux assay: HEK293 wild type cell line counter screen (AID 1920065)
Summary of the method: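 Seed cells, incubate 18 h (37 C, 5% CO2); add calcium dye, 1 h at 37 C; pin-transfer compounds, ATP control or DMSO; read fluorescence 480/540 nm each second for 3 min.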

[5] = p53 small molecule agonists, cell-based qHTS assay with human liver microsomes: qHTS cell viability counter screen (AID 1963579); also: nearly all actives have a fitted effect of over 45% in size; also: potency is read from the fitted curve at half-maximal effect
Summary of the method: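 After the 460/530 nm beta-lactamase read, CellTiter-Glo was added to the same wells and luminescence measured after 30 min at room temperature, giving viability of p53RE-bla cells treated 16 h with compounds plus microsomes and NADPH.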

[6] = p53 small molecule agonists, cell-based qHTS assay with rat liver microsomes: qHTS cell viability counter screen (AID 1963580); also: nearly all actives have a fitted effect of over 45% in size; also: potency is read from the fitted curve at half-maximal effect
Summary of the method: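 Cytotoxicity counter screen: intracellular ATP measured by CellTiter-Glo luminescence in the same wells as the beta-lactamase reporter read, on HCT-116 p53RE-bla cells exposed 16 h at 37 C to compounds with rat liver microsomes and NADPH, each 0.5 mg/mL final.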

[7] = p53 small molecule agonists, cell-based qHTS assay: qHTS cell viability counter screen (AID 1963581); also: nearly all actives have a fitted effect of over 45% in size
Summary of the method: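 Viability was counter-screened in parallel with the p53 agonist reporter by measuring intracellular ATP luminescence in the same HCT-116 p53RE-bla wells after 16 h compound treatment at 37 C.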

[8] = p53 small molecule agonists, cell-based qHTS assay (AID 1963582; active = well fitted activation curve with a large enough effect in the signal ratio in the repeat runs, not every such curve was filed as active; the % refers to the signal ratio)
Summary of the method: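 Cells carrying a p53-responsive bla reporter are treated with test compounds for 16 h at 37 C; beta-lactamase activity is then detected with LiveBLAzer B/G FRET substrate after 2 h at room temperature.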

[9] = molecular target: 5-hydroxytryptamine receptor 2A (Homo sapiens) (UniProt P28223); experiment: 5-hydroxytryptamine receptor 2A (HTR2A) small molecule antagonists, cell-based qHTS assay (AID 1963586); also: nearly all actives have a fitted effect of over 45% in size
Chain of 5-hydroxytryptamine receptor 2A (Homo sapiens) (P28223 whole entry, looked up): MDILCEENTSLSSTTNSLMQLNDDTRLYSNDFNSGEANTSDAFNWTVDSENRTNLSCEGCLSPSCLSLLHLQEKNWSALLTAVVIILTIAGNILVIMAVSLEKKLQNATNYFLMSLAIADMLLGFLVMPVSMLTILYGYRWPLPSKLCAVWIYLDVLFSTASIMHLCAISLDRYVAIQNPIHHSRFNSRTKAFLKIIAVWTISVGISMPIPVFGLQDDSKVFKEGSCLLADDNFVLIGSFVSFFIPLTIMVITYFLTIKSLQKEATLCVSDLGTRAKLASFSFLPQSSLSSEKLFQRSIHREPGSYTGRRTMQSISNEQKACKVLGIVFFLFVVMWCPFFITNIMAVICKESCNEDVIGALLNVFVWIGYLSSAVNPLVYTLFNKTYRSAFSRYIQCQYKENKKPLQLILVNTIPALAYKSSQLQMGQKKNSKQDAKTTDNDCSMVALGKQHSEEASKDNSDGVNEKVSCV
Summary of the method: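 CHO cells stably expressing human HTR2A were plated for 18 h at 37 C, then loaded with calcium dye for 1 h. Compounds were preincubated 5 min at room temperature before DOI (4 nM solution) was added. Kinetic fluorescence was read for 3 min.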

[10] = molecular target: 5-hydroxytryptamine receptor 2A (Homo sapiens) (UniProt P28223); experiment: 5-hydroxytryptamine receptor 2A (HTR2A) small molecule agonists, cell-based qHTS assay (AID 1963587); also: nearly all actives have a fitted effect of over 30% in size; also: potency is read from the fitted curve at half-maximal effect
Summary of the method: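 CHO cells stably expressing human HTR2A, plated 18 h, loaded with calcium dye 1 h at 37 C. Agonist mode: compounds added and intracellular calcium fluorescence recorded kinetically for 2 min at 1 sec intervals.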

[11] = molecular target: Muscarinic acetylcholine receptor M1 (Homo sapiens) (UniProt P11229); experiment: Cholinergic receptor muscarinic 1 (CHRM1) small molecule antagonists, cell-based qHTS assay (AID 1963588); also: nearly all actives have a fitted effect of over 40% in size; also: potency is read from the fitted curve at half-maximal effect
Chain of Muscarinic acetylcholine receptor M1 (Homo sapiens) (P11229 whole entry, looked up): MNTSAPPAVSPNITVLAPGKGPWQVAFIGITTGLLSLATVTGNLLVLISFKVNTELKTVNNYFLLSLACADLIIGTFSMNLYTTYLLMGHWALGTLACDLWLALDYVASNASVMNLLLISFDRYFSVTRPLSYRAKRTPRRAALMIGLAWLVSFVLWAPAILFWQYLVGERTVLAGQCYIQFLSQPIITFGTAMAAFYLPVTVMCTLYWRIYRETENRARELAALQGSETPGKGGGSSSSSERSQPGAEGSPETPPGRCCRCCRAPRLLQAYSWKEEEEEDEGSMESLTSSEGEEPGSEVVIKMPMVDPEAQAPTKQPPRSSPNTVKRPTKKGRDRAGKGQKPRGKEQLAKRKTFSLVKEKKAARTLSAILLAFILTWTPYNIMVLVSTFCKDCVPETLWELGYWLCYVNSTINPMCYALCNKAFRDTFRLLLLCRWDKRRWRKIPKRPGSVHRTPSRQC
Summary of the method: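 Compounds were tested at 15 concentrations in three independent runs. Dye-loaded CHRM1-CHO cells were exposed 5 min at room temperature before stimulation by acetylcholine added at 50nM. Intracellular calcium was read kinetically on FDSS for 3 min.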

[12] = molecular target: Muscarinic acetylcholine receptor M1 (Homo sapiens) (UniProt P11229); experiment: Cholinergic receptor muscarinic 1 (CHRM1) small molecule agonists, cell-based qHTS assay (AID 1963589); also: nearly all actives have a fitted effect of over 35% in size
Summary of the method: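 Cells were plated and incubated 18 h at 37 C/5% CO2, loaded with calcium dye for 1 h at 37 C, then treated with compounds in DMSO. Fluorescence was recorded kinetically at 1 sec intervals.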

[13] = cAMP Responsive Elements (CRE) small molecule agonists, cell-based qHTS assay (AID 1963590)
Summary of the method: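 Cells carrying a CRE-driven beta-lactamase reporter (HEK 293T) are seeded, incubated overnight (18 h), and treated with test compounds for 3 h at 37 C; reporter activity is then detected with a FRET substrate after 2 h at room temperature.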

[14] = cAMP Responsive Elements (CRE) small molecule antagonists, cell-based qHTS assay (AID 1963591; active = well fitted inhibition curve with a large enough effect in the signal ratio in the repeat runs, not every such curve was filed as active; the % refers to the signal ratio)
Summary of the method: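 Cells (CRE-bla HEK 293T, DMEM with 10% dialyzed FBS and 25 mM HEPES) are seeded and incubated 18 h. Compounds are added with NKH477 agonist at 0.25 uM final for 3 h, then FRET substrate for 2 h.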

[15] = molecular target: Beta-2 adrenergic receptor (Homo sapiens) (UniProt P07550); experiment: Adrenergic beta2 receptor (ADRB2) small molecule antagonists, cell-based qHTS assay (AID 1963592); also: nearly all actives have a fitted effect of over 50% in size; also: potency is read from the fitted curve at half-maximal effect
Chain of Beta-2 adrenergic receptor (Homo sapiens) (P07550 whole entry, looked up): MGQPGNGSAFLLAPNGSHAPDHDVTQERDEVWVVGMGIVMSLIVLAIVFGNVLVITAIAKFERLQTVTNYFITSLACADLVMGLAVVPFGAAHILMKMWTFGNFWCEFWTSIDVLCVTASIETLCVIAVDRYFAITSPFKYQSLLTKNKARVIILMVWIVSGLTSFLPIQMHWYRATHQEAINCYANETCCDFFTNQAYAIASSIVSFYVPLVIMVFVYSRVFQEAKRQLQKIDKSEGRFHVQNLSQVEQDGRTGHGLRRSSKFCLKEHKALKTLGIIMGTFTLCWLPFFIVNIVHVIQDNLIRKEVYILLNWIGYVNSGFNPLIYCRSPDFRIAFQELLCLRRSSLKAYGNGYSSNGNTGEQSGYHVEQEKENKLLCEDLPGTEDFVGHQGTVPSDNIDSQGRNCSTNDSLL
Summary of the method: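 Assay format: CHO-ADRB2 cells, 18-20hr seeding at 37C/5% CO2, then compound plus 1nM isoproterenol agonist mix for 0.5hr RT. Homogeneous time-resolved fluorescence cAMP detection after 1hr, expressed as 665/615 nm ratio.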

[16] = molecular target: Beta-2 adrenergic receptor (Homo sapiens) (UniProt P07550); experiment: Adrenergic beta2 receptor (ADRB2) small molecule agonists, cell-based qHTS assay (AID 1963593); also: potency is read from the fitted curve at half-maximal effect;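 as to activation: CHO cells stably overexpressing human ADRB2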
Summary of the method: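 CHO cells stably over-expressing ADRB2 were plated overnight at 37C, then dosed with compounds plus a stimulation mix containing 100uM IBMX and 25uM Ro-20-1724 for 0.5hr at room temperature. cAMP was measured by HTRF competition, 1hr.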

[17] = molecular target: D(2) dopamine receptor (Homo sapiens) (UniProt P14416); experiment: Dopamine D2 receptor (DRD2) small molecule antagonists, cell-based qHTS assay (AID 1963595; active = well fitted inhibition curve with a large enough effect in the signal ratio in the repeat runs, with a control signal flat; the % refers to the signal ratio)
Chain of D(2) dopamine receptor (Homo sapiens) (P14416 whole entry, looked up): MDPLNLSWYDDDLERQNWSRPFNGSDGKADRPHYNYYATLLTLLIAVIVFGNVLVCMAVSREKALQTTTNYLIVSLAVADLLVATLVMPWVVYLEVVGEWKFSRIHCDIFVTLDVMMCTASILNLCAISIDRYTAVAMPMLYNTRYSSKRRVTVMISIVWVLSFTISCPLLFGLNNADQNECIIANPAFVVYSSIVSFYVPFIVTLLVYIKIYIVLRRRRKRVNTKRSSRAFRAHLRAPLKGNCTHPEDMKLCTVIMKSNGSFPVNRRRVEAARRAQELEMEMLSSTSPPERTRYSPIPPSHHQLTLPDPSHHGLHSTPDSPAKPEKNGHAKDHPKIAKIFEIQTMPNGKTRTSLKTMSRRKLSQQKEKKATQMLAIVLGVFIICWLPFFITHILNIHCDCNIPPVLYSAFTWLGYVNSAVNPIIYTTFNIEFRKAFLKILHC
Summary of the method: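 Cells were plated and grown for 24 h at 37 °C. Ro20-1724 (0.1 mM final) went in first, then compound for 10 min. NKH477 (200 nM) with quinpirole (12 nM) followed for 30 min at RT, then HTRF detection reagents for 1 h.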

[18] = molecular target: D(2) dopamine receptor (Homo sapiens) (UniProt P14416); experiment: Dopamine D2 receptor (DRD2) small molecule agonists, cell-based qHTS assay (AID 1963594); also: nearly all actives have a fitted effect of over 35% in size
Summary of the method: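 HEK293 cells stably expressing human DRD2, pre-treated with PDE inhibitor Ro20-1724 (0.1 mM final) and compound 10 min at room temperature, then stimulated with NKH477 (200nM […]) for 30 min. cAMP read by HTRF (665/620 nm).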

[19] = p53 small molecule agonists, cell-based qHTS assay with human liver microsomes (AID 1963577);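 also: p53 response element beta-lactamase reporter cells with liver microsomes plus NADPH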
Summary of the method: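 Steps: plate p53RE-bla cells, incubate 5 h at 37 C; add compound in DMSO; add microsomes (0.5 mg/mL final) and NADPH (0.5 mg/mL final); incubate 16 h at 37 C; add LiveBLAzer, 2 h RT; read fluorescence.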

[20] = p53 small molecule agonists, cell-based qHTS assay with rat liver microsomes (AID 1963578)
Summary of the method: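 Metabolic activation is supplied by rat liver microsomes with NADPH (each 0.5 mg/mL final). p53RE-bla cells incubate with compound 16 h at 37 C; reporter activity is measured by LiveBLAzer fluorescence.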

Row | Compound | Potency [1] | Potency [2] | Potency [3] | Potency [4] | Potency [5] | Potency [6] | Potency [7] | Potency [8] | Potency [9] | Potency [10] | Potency [11] | Potency [12] | Potency [13] | Potency [14] | Potency [15] | Potency [16] | Potency [17] | Potency [18] | Potency [19] | Potency [20]
1 | CCOC(=O)C(SP(=S)(OC)OC)c1ccccc1 (stereo not given) | inactive | inactive | inactive | inactive | inactive | inactive | inactive | inactive | inactive | inactive | inactive | inactive | inactive | inactive | inactive | inactive | inactive |  |  | 
2 | O=[N+]([O-])C(Br)(CO)CO | inactive | inactive | inactive | inactive | inactive | inactive | inactive |  | inactive |  | inactive | inactive |  |  | inactive |  |  |  |  | 
3 | CCOP(=S)(OCC)SCCl | inactive | inactive | inactive | inactive | inactive | inactive | inactive | inactive | inactive | inactive | inactive | inactive | inactive | inactive | inactive | inactive | inactive | inactive |  | 
4 | N#CC(O)c1ccccc1 (stereo not given) | inactive | inactive | inactive | inactive | inactive | inactive | inactive |  | inactive | inactive | inactive | inactive | inactive | inactive | inactive |  | inactive | inactive |  | 
5 | Cc1ccc(C)c2ccccc12 | inactive | inactive | inactive | inactive |  | inactive | inactive |  | inactive | inactive |  | inactive | inactive | inactive | inactive | inactive |  | inactive |  | 
6 | CC(=O)[O-].CC(=O)[O-].[Co+2] | inactive | inactive | inactive | inactive | inactive | inactive | inactive |  | inactive | inactive | inactive | inactive | inactive | inactive | inactive | inactive | inactive | inactive |  | 
7 | CCC(=O)c1ccc(Cl)cc1 | inactive | inactive | inactive | inactive | inactive | inactive | inactive |  | inactive | inactive |  |  | inactive | inactive | inactive |  | inactive | inactive |  | 
8 | C#CCC1=C(C)C(OC(=O)C2C(C=C(C)C)C2(C)C)CC1=O (stereo not given) | inactive | inactive | inactive | inactive | inactive | inactive | inactive |  | inactive | inactive | 11.8 µM (active) | inactive |  |  | inactive |  |  | inactive |  | 
9 | CC(c1ccccc1)(c1ccc(O)cc1)c1ccc(O)cc1 | 43.3 µM (active) | inactive | inactive |  |  |  | inactive |  | inactive | 49 µM (active) | inactive | inactive |  | inactive | 61.1 µM (active) |  | inactive | inactive | inactive | inactive
10 | CCCCCCBr | inactive | inactive |  | inactive | inactive | inactive | inactive | inactive | inactive | inactive | inactive | inactive | inactive |  |  |  | inactive | inactive | inactive | inactive
11 | C[C@]12CC[C@H]3[C@@H](CCC4=CC(=O)CC[C@@H]43)[C@@H]1CC[C@@H]2OC(=O)CCc1ccco1 | inactive | inactive | inactive |  | inactive | inactive | inactive |  | inactive | inactive | 1.3 µM (active) | inactive |  |  |  | 2.98 µM (active) |  |  |  | inactive
12 | CCCCCCCCc1ccc(O)cc1 | 43.5 µM (active) |  | inactive | inactive | 36.6 µM (active) | 48.8 µM (active) |  |  |  |  |  |  | inactive |  | inactive |  |  |  | inactive | 
13 | CON(C)C(=O)Nc1ccc(Br)c(Cl)c1 | inactive | inactive | inactive |  | inactive |  |  |  | inactive | inactive |  | inactive | inactive |  | inactive |  | inactive | inactive |  | 
14 | Cc1ncc(C[n+]2csc(CCO)c2C)c(N)n1 | inactive | inactive |  | inactive | inactive |  | inactive | inactive | inactive | inactive | inactive | inactive | inactive | inactive | inactive |  |  |  |  | inactive
